“And” between values parts separate entries of the source, which are not always exact repeats. Equal entries are not always repeated. Inconclusive results are not listed. Values without a mark were called inactive. The source made the active and inactive calls. Calls come from the whole dose curve; as a rule, active = well fitted cell-killing curve with a large enough effect in the repeat runs; inconclusive = weak or mixed curves, or effect the other way; inactive = flat fitted curve, though single readings scatter.
% is set by controls: 0 for no effect and ±100 for the full control effect; potency is the fitted concentration of half-maximal effect.

The test can be described thus: qHTS RealTime-Glo MT Cell Viability Assay in HepG2 cells - 40 hour (AID 1224870). Note: nearly all actives have a fitted effect of over 50% in size. Particulars: RealTime-Glo luminescence; series mostly up to 76.8 µM; activity change, negative = cytotoxic: at the top concentration. From the text: National Center for Advancing Translational Sciences [NCATS]
NIH Chemical Genomics Center [NCGC]
U.S. Environmental Protection Agency [EPA]
National Institutes of Environmental Health Sciences [NIEHS]
National Toxicology Program [NTP]
U.S. Food and Drug Administration [FDA]
Measure of cell viability is critical in the cell-base assay. Analysis of cell viability is necessary for the characterization of cell responses to cytotoxic drugs and environmental stress. A RealTime-Glo MT Cell Viability Assay to monitor cell viability in real time of continues cell culture during 40 hours of compound treatment was used to screen Tox21 10K library compounds in HepG2 cells. The RealTime-Glo MT Cell Viability Assay is a nonlytic, homogeneous, bioluminescent method to measure cell viability in real time using a simple, plate-based method. The assay involves adding NanoLuc luciferase and a cell-permeant prosubstrate to cells in culture. Viable cells reduce the proprietary prosubstrate to generate a substrate for NanoLuc luciferase. This substrate diffuses from cells into the surrounding culture medium, where it is rapidly used by the NanoLuc Enzyme to produce a luminescent signal. The signal correlates with the number of viable cells, making the assay well suited for cytotoxicity studies.
Tox21 Assay Protocol Summary:
The mixture of HepG2 cell suspension and reagents were dispensed at 600cells/6 ul/well in 1536-well tissue culture treated black solid bottom plates using a Multidrop dispenser. After the assay plates were incubated at a 37 C/5% CO2 incubator for 5 hours, 23 nL of compounds dissolved in DMSO, positive and negative controls was transferred to the assay plate by a pintool work station. The plates were incubated at 37 C for 40 hours. The luminescence intensity were measured at 0h, 8h, 16h, 24h, 32h and 40h time points using ViewLux plate reader during compound treatment.
With `c1ccc(C(O[C@@H]2CCCN(CCc3ccc4c(c3)OCO4)C2)c2ccccc2)cc1`, the “activity change, negative = cytotoxic” value was -8.03%.

As to `O=[N+]([O-])c1cccc(C(F)(F)F)c1`, the “activity change, negative = cytotoxic” value is 0.771%.

In the case of `O=C(/C=C/c1ccccc1)OC/C=C/c1ccccc1`, the “activity change, negative = cytotoxic” value is 6.01%.

Regarding `CC(C)(C)C1CCC(=O)CC1`, the “activity change, negative = cytotoxic” value was -3.6%.

Consider `CCc1ccc(Br)cc1`, for which the “activity change, negative = cytotoxic” value was -8.7%.

In the case of `O=C(/C=C/c1ccc(O)c(O)c1)O[C@@H](C(=O)O)[C@@H](OC(=O)/C=C/c1ccc(O)c(O)c1)C(=O)O`, the “activity change, negative = cytotoxic” value is -0.846%.

Regarding `O=[N+]([O-])c1ccc(O)cc1C(F)(F)F`, the “activity change, negative = cytotoxic” value was -27.6%.

With `COC(=O)c1ccccc1OC`, the “activity change, negative = cytotoxic” value is 0.987%.

Consider `CCCC[P+](C)(CCCC)CCCC`, for which the “activity change, negative = cytotoxic” value was -2.11%.

As for `CCCc1ccc(OCC(=O)N2CCN(C(=O)COc3ccc(CCC)cc3OC)CC2)c(OC)c1`, the “activity change, negative = cytotoxic” value was -24.1% [at 35.3 µM].

Turning to `Cc1cc(-n2nc3ccc(Cl)cc3n2)c(O)c(C(C)(C)C)c1`, the “activity change, negative = cytotoxic” value is -0.882% [at 35.3 µM].

Consider `Oc1cc(Cl)cc(Cl)c1Cl`, for which the “activity change, negative = cytotoxic” value was 3.35%.

For `CCOC(=O)c1ccc(C2CCC(NC[C@H](O)COc3ccc(O)c(NS(C)(=O)=O)c3)CC2)cc1` (stereo not given in full), the Potency was 50.7 µM (active).

For `C=Cc1cccc(C)c1`, the Potency result is “inactive”.

Turning to `COc1cc(/C=C/c2ccccc2)oc(=O)c1`, the “activity change, negative = cytotoxic” value is 0.625%.

`CCn1c2ccccc2c2cc([N+](=O)[O-])ccc21`: the “activity change, negative = cytotoxic” value was -8.97%.

Take `NC[C@H]1O[C@H](O[C@H]2[C@H](O[C@@H]3O[C@H](CO)[C@@H](O)[C@H]3O)C(O)[C@H](N)C[C@@H]2N)[C@H](N)[C@@H](O)[C@@H]1O` (stereo not given in full): the activity change, negative = cytotoxic is 0.986% [at 6.97 µM].

As for `OC[C@@H](O)[C@@H](O)CO`, the “activity change, negative = cytotoxic” value is -0.0302%.

In the case of `CCN(CCN)c1cccc(C)c1`, the Potency entry is “inactive”.

With `COc1cccc(OC)c1C(=O)O`, the “activity change, negative = cytotoxic” value is 2.74%.

`CCC(COC(=O)CCS)(COC(=O)CCS)COC(=O)CCS`: the “activity change, negative = cytotoxic” value was 1.91%.

`Cc1cc(C(C#N)c2ccc(Cl)cc2)c(Cl)cc1NC(=O)c1cc(I)cc(I)c1O` (stereo not given): the “activity change, negative = cytotoxic” value is -14.9% [at 35.3 µM].

Turning to `CC(C)Cn1cnc2c(N)nc3ccccc3c21`, the activity change, negative = cytotoxic is 1.75% [at 15.8 µM].

Take `CCOc1ccc2ccccc2c1C(=O)N[C@@H]1C(=O)N2[C@@H]1SC(C)(C)[C@@H]2C(=O)O`: the “activity change, negative = cytotoxic” value was 1.5% [at 35.3 µM].

For the molecule `OCC(F)(F)F`, the “activity change, negative = cytotoxic” value is -3.43%.

On to `Cc1ccc(C(=O)O)cc1`, for which the “activity change, negative = cytotoxic” value is 0.479%.

On to `COc1cccc2c1C(=O)c1c(O)c3c(c(O)c1C2=O)C[C@@](O)(C(C)=O)C[C@@H]3O[C@H]1C[C@H](N)[C@H](O)[C@H](C)O1`, for which the Potency was 19.6 µM (active).

On to `CCCCCc1ccc(Cl)cc1`, for which the “activity change, negative = cytotoxic” value was 0.625%.

Turning to `c1ccsc1`, the “activity change, negative = cytotoxic” value is 4.04%.

As for `O=S(=O)(O)c1ccc(Nc2nc(Nc3ccc(/C=C/c4ccc(Nc5nc(Nc6ccc(S(=O)(=O)O)cc6)nc(N(CCO)CCO)n5)cc4S(=O)(=O)O)c(S(=O)(=O)O)c3)nc(N(CCO)CCO)n2)cc1`, the “activity change, negative = cytotoxic” value is 6.31% [at 35.3 µM].

For the molecule `COc1ccc(-c2coc3cc(O)ccc3c2=O)cc1`, the “activity change, negative = cytotoxic” value was -0.721%.

As for `O=C(O)[C@H](O)[C@@H](O)[C@H](O[C@@H]1O[C@H](CO)[C@H](O)[C@H](O)[C@H]1O)[C@H](O)CO`, the “activity change, negative = cytotoxic” value was -0.224% [at 35.3 µM].

For `Cc1nc(-c2ccc(Cl)cc2)oc1COC(C)(C)C(=O)O`, the “activity change, negative = cytotoxic” value is 0.717% [at 35.3 µM].

Take `CC[C@H](C)COC(=O)/C=C/c1ccc(N=Cc2ccc(OC)cc2)cc1`: the “activity change, negative = cytotoxic” value was 6.52%.

For the molecule `CCCCCCCCCCCCOC(=O)c1ccc(O)cc1`, the “activity change, negative = cytotoxic” value was -1.04%.

Consider `CN(C)c1ccc(C(=C2C=CC(=[N+](C)C)C=C2)c2ccc(N(C)C)cc2)cc1`, for which the Potency is 34.5 µM (active) and 43.6 µM (active) and 26.8 µM (active).

Turning to `S=c1nccc[nH]1`, the “activity change, negative = cytotoxic” value was -5.76%.

`[Cl][Pt-2]([Cl])([Cl])[Cl]`: the “activity change, negative = cytotoxic” value is -9.01%.

For `CCCC(=O)OCCc1ccccc1`, the “activity change, negative = cytotoxic” value is -3.96%.

As for `OC12N=C(c3ccccc3)SC1Cc1cc(Cl)ccc12` (stereo not given), the “activity change, negative = cytotoxic” value was -6.34%.

The record behind these values is PubChem BioAssay (Tox21).
